From PubChem
KB-V1 cytotox: KB-V1 MDR subline cytotoxicity | KB-V1 MDR cells viability, CellTiter-Glo, 72 h | Potency, µM (highest dose often 46.1 µM), usual class: cytotoxic | 3.4% of 400,000 active | AID 1347076; further: nearly all actives have a fitted effect of over 60% in size
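Readout: CellTiter-Glo luminescence, 10 min after addition. Cells: KB-V1 MDR subline, 72 h at 37 degrees C with compound. Analysis: corrected, normalized data fitted to concentration-effect curves.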
KB-3-1 cytotox: kills parental KB-3-1 adenocarcinoma cells; KB-3-1 viability, CellTiter-Glo ATP luminescence, 72 h; 1.4% of 400,000 active; Potency, µM (highest dose often 46.1 µM), hits mostly cytotoxic; further: nearly all actives have a fitted effect of over 60% in size
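Parental KB-3-1 adenocarcinoma cells in phenol-red-free DMEM with 10% FBS were pin-treated with compounds at several concentrations, incubated 72 h at 37 °C, and viability read by CellTiter-Glo luminescence; concentration-effect curves were fitted after normalization.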
PINK1 modulator: modulators of PINK1 expression; PINK1 immunofluorescence, high-content cytometry, 24 h; Potency, µM (series often up to 76.6 µM), actives largely listed as activators; 0.2% of 410,000 active; AID 624263; active means well fitted activation curve with a large enough effect; inconclusive means small, poorly fitted or top-dose-only effect; cell line not stated here; further: nearly all actives have a fitted effect of over 65% in size
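Cells are seeded, rested 12 hours, then given compound at five concentrations or DMSO for 24 hours. After fixation, blocking and antibody staining, PINK1 amount and mitochondrial localization are scored; CCCP serves as control.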
MCF10A rerep: DNA re-replication induction in MCF 10a cells | Potency, µM (doses to about 46.1 µM), usual class: activators | MCF 10A DNA re-replication, Hoechst nuclear intensity, 48 h | 2.9% of 350,000 active | AID 624296; further: nearly all actives have a fitted effect of over 50% in size
SW480 rerep: induces DNA re-replication in SW480 colon adenocarcinoma cells. SW480 DNA re-replication, Hoechst DNA content imaging, 48 h. Potency, µM (doses to about 46.1 µM), most hits filed as activators. 1.8% of 340,000 active. AID 624297; further: nearly all actives have a fitted effect of over 55% in size
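First, 250 cells per well were seeded. Next, compound or vehicle (23 nL) was pinned in, plates sat 48 hr at 37 C. Finally Hoechst was added for 40 min before fluorescence scanning.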
Of the large screens only hits and unclear results are named; the others gave an inactive call. The list is not random: actives were taken first. Their share in the collection is about 6.7%. Unless noted, the call rests on the fitted dose curve; in most records, active means well fitted curve in the direction sought with a large enough effect; inconclusive means small, poorly fitted or top-dose-only effect, or another doubt; inactive means no such curve, though single readings can be large; an effect the other way counts as inactive or inconclusive.

COc1ccc(NC(=O)C(NC(=O)Cc2cccs2)c2ccccc2)cc1 (stereo not drawn)	KB-V1 cytotox 12µM
O=C(/C=C/c1cc2ccccc2o1)c1ccccc1O	MCF10A rerep inconclusive
Cc1cccc(OCCN2CSC(=S)N(C)C2)c1	KB-V1 cytotox 10.3µM, KB-3-1 cytotox 8.2µM, MCF10A rerep 5.8µM, SW480 rerep inconclusive
CCn1c(N2CCN(S(=O)(=O)c3ccc(OC)cc3)CC2)nc2ccccc21	KB-V1 cytotox 13µM
CC(C)(C)c1nc2cc(Cl)c([N+](=O)[O-])cc2o1	KB-V1 cytotox inconclusive, KB-3-1 cytotox inconclusive, PINK1 modulator 14µM, MCF10A rerep inconclusive
COc1cccc(CN(CC(=O)NC2CCCC2)C(=O)CCC(=O)Nc2cc(C)on2)c1	none
Cc1ccc2c(c1)ncc[n+]2CC(=O)c1ccc(Cl)cc1Cl	none (no result: MCF10A rerep, SW480 rerep)
N#C/C(=C/c1ccc(Sc2nc3ccccc3[nH]2)o1)c1cccc(F)c1	KB-V1 cytotox 7.3µM, PINK1 modulator inconclusive, SW480 rerep inconclusive
COc1cc(OC)cc(C(=O)NC(C(=O)N2CCc3ccccc3C2)C(C)C)c1 (stereo not drawn)	KB-V1 cytotox inconclusive, KB-3-1 cytotox inconclusive, MCF10A rerep inconclusive, SW480 rerep 18µM
COc1ccc(C(=O)/C=C/C(=O)N(CC(=O)NC2CCCCC2)CC2CCCO2)c(O)c1 (stereo not drawn)	KB-V1 cytotox inconclusive, KB-3-1 cytotox inconclusive, MCF10A rerep 12µM
Cc1ccc(Cl)cc1OCC(=O)NCCOC(=O)Nc1sc(=S)n(C)c1C	KB-V1 cytotox 13µM, KB-3-1 cytotox inconclusive
CCOCCCNC(=O)c1ccc2c(c1)N(CC)C(=O)c1ccccc1S2=O (stereo not drawn)	KB-V1 cytotox 18µM, KB-3-1 cytotox inconclusive
COC1(OC)C=CC(=O)C=C1NC(=O)c1ccccc1OC(C)=O	KB-V1 cytotox inconclusive, KB-3-1 cytotox inconclusive, MCF10A rerep 4.1µM, SW480 rerep inconclusive
COc1ccc(-c2c(-c3cccc(C)c3)oc3ccc(-c4ccc5c(c4)OCO5)cc23)cn1	none
CC(C)n1cc(C#N)c(N)n1	none
COc1ccc(N2C(=O)CSC23C(=O)N(CC(=O)NCCc2ccccc2)c2ccccc23)cc1 (stereo not drawn)	none (no result: MCF10A rerep, SW480 rerep)
Nc1nc(=S)c2[nH]cnc2[nH]1	KB-V1 cytotox 0.731µM, KB-3-1 cytotox 1.03µM, MCF10A rerep inconclusive
COc1ccc(Cn2nnnc2CN(Cc2cc3ccc(C)cc3[nH]c2=O)C2CCCC2)cc1	KB-V1 cytotox inconclusive
O=C(Oc1ccccc1/C=C\C(=O)c1cc2ccccc2o1)c1cccc(F)c1	KB-V1 cytotox inconclusive, MCF10A rerep 18µM, SW480 rerep inconclusive
COc1cc(CNC(=O)C2CCC(=O)N(C3CCCCCC3)C2)cc(OC)c1 (stereo not drawn)	KB-V1 cytotox inconclusive
CCOCCCn1c(=N)c(C(=O)NCCN2CCOCC2)cc2c(=O)n3cccc(C)c3nc21	MCF10A rerep 2.91µM
O=[N+]([O-])c1cccc(S(=O)(=O)NCCNS(=O)(=O)c2cccc([N+](=O)[O-])c2)c1	none (no result: KB-V1 cytotox, KB-3-1 cytotox, PINK1 modulator)
COc1ccc(NC(=O)CN2CCN(Cc3ccc(F)cc3)S2(=O)=O)cc1Cl	none (no result: MCF10A rerep, SW480 rerep)
CC(NC(=O)c1ccccc1)C(=O)OCn1nnc2ccccc2c1=O (stereo not drawn)	none
CCC(=O)c1ccc(OCC(=O)Nc2cccc(S(=O)(=O)N(C)c3ccccc3)c2)cc1	none
CCCNC(=O)c1cc(C2CCCCN2C(=O)c2cc(C(C)(C)C)nn2C)on1 (stereo not drawn)	KB-V1 cytotox 16.4µM, KB-3-1 cytotox inconclusive (no result: MCF10A rerep, SW480 rerep)
CCOC(=O)C1C(=O)CC(C)(O)C(C(=O)OCC)C1c1ccc(N(CC)CC)cc1 (stereo not drawn)	none
COc1cccc(CNC(=O)Cn2cccc2C(=O)c2ccccc2)c1	none (no result: KB-V1 cytotox, KB-3-1 cytotox, MCF10A rerep, SW480 rerep)
Cc1ccc(C(=O)Nc2ccc(S(=O)(=O)N3CCCC3)cc2)o1	KB-V1 cytotox inconclusive
O=S(=O)(c1ccc(Cl)cc1)c1nc(-c2cccc(Br)c2)oc1NCc1ccccc1	KB-V1 cytotox 16µM, KB-3-1 cytotox inconclusive (no result: MCF10A rerep, SW480 rerep)
Cc1ccc(C(=O)NNc2ncnc3c2cnn3C)cc1	none
Cc1cc(NC(=O)Cc2c(F)cccc2Cl)no1	MCF10A rerep 7.31µM, SW480 rerep inconclusive
CC(C)NC(=O)c1ccc2c3n(nc2c1)-c1ccccc1CO3	KB-V1 cytotox 5.8µM, KB-3-1 cytotox inconclusive
O=C(CCNc1ccc(Cl)cc1)c1cccs1	MCF10A rerep inconclusive
CC(=O)c1cc2ccccc2c2ccccc12	none (no result: MCF10A rerep, SW480 rerep)
NC(=O)c1cccc(-c2coc3c(C(=O)NC4CCCCC4)cccc23)c1	none (no result: MCF10A rerep, SW480 rerep)
O=C(N/N=C/c1ccco1)c1ccc(N2CCCC2=O)cc1	MCF10A rerep inconclusive
COc1ccccc1-c1nc(N(C)C)c2ccccc2n1	none (no result: KB-V1 cytotox, KB-3-1 cytotox, MCF10A rerep, SW480 rerep)
COc1ccc(S(=O)(=O)N2CCOCC2)cc1	KB-V1 cytotox inconclusive, KB-3-1 cytotox inconclusive (no result: MCF10A rerep, SW480 rerep)
Cc1ccc(C(=O)Nc2nc(COc3ccccc3)cs2)s1	KB-V1 cytotox inconclusive, MCF10A rerep 20.6µM, SW480 rerep inconclusive
CCCn1c(=N)n(CC(O)COc2ccc(C)cc2)c2ccccc21 (stereo not drawn)	KB-V1 cytotox inconclusive, SW480 rerep inconclusive
COc1cc(/C=C/C(=O)OCC(=O)Nc2nnc(-c3ccccc3)o2)cc(OC)c1OC	KB-V1 cytotox 12µM, MCF10A rerep inconclusive
FC(F)(F)c1cccc(-n2c(Cn3nnc4ccccc43)n[nH]c2=S)c1	SW480 rerep 2.59µM
COc1cc(/C=C(\C#N)c2ccccn2)ccc1OCc1ccccc1Cl	KB-V1 cytotox 10µM, MCF10A rerep inconclusive
Cc1c(NS(=O)(=O)c2ccccc2)cc(Cl)c(O)c1C	KB-V1 cytotox inconclusive
CCCCCCCCN1C(=O)[C@H](CC(=O)NCc2ccccc2)C[C@@]2(C(=O)OC)CC(C)(C)CC=C12	KB-V1 cytotox 18.4µM, KB-3-1 cytotox inconclusive (no result: PINK1 modulator, MCF10A rerep, SW480 rerep)
CC1=C(C(=O)Nc2ccccc2C)C(c2cccs2)NC(=S)N1 (stereo not drawn)	none
O=C(CSc1nc2ccccc2c(=O)n1Cc1ccccc1)Nc1ccc(Br)cc1C(=O)O	MCF10A rerep 23µM
CCOC(=O)c1c(NC(=O)CSc2nncs2)sc(C)c1-c1ccccc1	KB-V1 cytotox 7.31µM, KB-3-1 cytotox inconclusive, MCF10A rerep 7.31µM
Cc1ccc(CC(=O)Nc2c(C(=O)N3CCN(c4ccccc4)CC3)oc3ccccc23)cc1	KB-V1 cytotox inconclusive (no result: MCF10A rerep, SW480 rerep)
O=C(N/N=C/c1ccc(OC(F)F)cc1)c1cc[n+]([O-])cc1	KB-3-1 cytotox inconclusive
COc1cc2c(cc1OC)CN(C(=O)c1ccc(Cl)c(S(=O)(=O)N3CCCC3)c1)CC2	KB-V1 cytotox 21µM, MCF10A rerep inconclusive
CCOC(=O)c1c(CSc2ccccc2)n(C)c2cc(Br)c(OC)c(O)c12	none
Cc1ccc(-c2cccc(C3CC=CC4C3C(=O)N(Cc3ccccc3)C4c3cc(C)ccc3F)c2)cc1 (stereo not drawn)	KB-3-1 cytotox 20.6µM, PINK1 modulator inconclusive
COc1ccc(Cn2ccc3nc(C)c(C(=O)NCc4ccc(C)cc4)cc3c2=O)cc1	KB-3-1 cytotox 5.17µM (no result: MCF10A rerep, SW480 rerep)
COc1ccccc1OCCn1c(=O)sc2ccccc21	KB-V1 cytotox 15µM
C[C@@H]1CN([C@H](C)CO)C(=O)c2cc(NC(=O)Cc3ccccc3)ccc2O[C@H]1CN(C)Cc1ccc(Oc2ccccc2)cc1	KB-V1 cytotox inconclusive, KB-3-1 cytotox inconclusive, MCF10A rerep 16µM, SW480 rerep inconclusive
